# Reference: PubChem BioAssay (NCATS)
# Where “and” joins values, the source holds several entries; their conditions need not be identical. Equal entries are not always repeated. Records with an inconclusive call do not appear. Where a call stands in place of a potency, no number is given. The source holds several records for some structures; these can differ, active in one and inactive in another. Calls of active or inactive are those of the source. Unless noted, calls follow the shape of the dose curve; as a rule, active = well fitted curve in the direction sought with a large enough effect; inconclusive = small, poorly fitted or top-dose-only effect, or another doubt; inactive = no such curve, though single readings can be large; an effect the other way counts as inactive or inconclusive.
# Legend:
# [1] = Primary qHTS for inhibitors of nuclear receptor binding SET domain protein 2 (NSD2) in an isogenic RCH-ACV NSD2 p.E1099K mutant (9B) (AID 1645876); conditions: RCH-ACV NSD2 E1099K (9B) viability, CellTiter-Glo, 72 h; series mostly up to 44.9 µM; also: nearly all actives have a fitted effect of over 70% in size; also: potency is read from the fitted curve at half-maximal effect
# [2] = Primary qHTS for inhibitors of nuclear receptor binding SET domain protein 2 (NSD2) in an RCH-ACV wild type WT cells (2C) (AID 1645877); conditions: RCH-ACV (leukaemia line) NSD2 WT (2C) viability, CellTiter-Glo, 72 h; series mostly up to 44.9 µM; also: nearly all actives have a fitted effect of over 70% in size; also: potency is read from the fitted curve at half-maximal effect
# Papain (Carica papaya) = Papain (Carica papaya) (UniProt P00784); assay: Primary qHTS assay for inhibitors of the protease papain (AID 1645873); conditions: papain Z-FR-AMC cleavage, AMC fluorescence; series mostly up to 49.8 µM;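 also: papain turnover of Z-FR-AMC read as the AMC fluorescence gain over 10 min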; also: potency is read from the fitted curve at half-maximal effect
# [3] = target: Catechol O-methyltransferase (Homo sapiens) (UniProt P21964); assay: Confirmatory Screen for Target Class Profiling of Small Molecule Inhibitors of Methyltransferases (AID 1745852); conditions: MTase-Glo luminescence, SAH detection, recombinant enzyme; measured here: COMT max response; stronger effect = lower value
# [4] = target: Rap guanine nucleotide exchange factor 3 (Homo sapiens) (UniProt O95398); assay: Confirmatory qHTS for antagonist of cAMP-regulated guanine nucleotide exchange factor 3 (EPAC1) (AID 1645880); conditions: EPAC1 Rap1B-BODIPY-GDP exchange, fluorescence; series mostly up to 115 µM; also: nearly all actives have a fitted effect of over 55% in size
# How it was run: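 Nucleotide exchange uses 100 nM EPAC1, 250 nM RAP1B-BODIPY-GDP and 50 uM GDP, with compounds in a concentration-titration series. After 5 min at room temperature, fluorescence (480 nm ex/540 nm em) is read every 5 min for 30 min. Data are normalized to control ATA and DMSO.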
# [5] = target: Rap guanine nucleotide exchange factor 3 (Homo sapiens) (UniProt O95398); assay: Confirmatory qHTS for agonist of cAMP-regulated guanine nucleotide exchange factor 3 (EPAC1) (AID 1645881); conditions: EPAC1 Rap1B BODIPY-GDP exchange fluorescence, 100% = cAMP control response; series mostly up to 154 µM;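 also: EPAC1 catalysed release of BODIPY-GDP from Rap1B seen as fluorescence loss; nearly all actives have a fitted effect of over 75% in size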
# [6] = target: Rap guanine nucleotide exchange factor 4 (Homo sapiens) (UniProt Q8WZA2); assay: Confirmatory qHTS for agonist of cAMP-regulated guanine nucleotide exchange factor 4 (EPAC2) (AID 1645884); conditions: EPAC2 GEF activity, Rap1B-BODIPY-GDP fluorescence, percent relative to cAMP agonist control; series mostly up to 154 µM;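 also: nucleotide exchange releases bodipy-GDP from Rap1 and this lowers its fluorescence; nearly all actives have a fitted effect of over 65% in size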
# [7] = VSVG counterscreen qHTS to identify inhibitors of SARS-CoV-2 cell entry (AID 1645847; calls by dose curve; also: potency is read from the fitted curve at half-maximal effect; nearly all actives have a fitted effect of over 65% in size); conditions: VSV-G pseudotyped particle entry, luciferase; series mostly up to 57.2 µM
# How it was run: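 Luminescence from a luciferase reporter, normalised to bald particle and VSV-G pseudotyped particle wells, is the read-out. Cells are HEK293 expressing human ACE2, exposed to compound 1 h before a 48 h particle infection at 37 °C.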
# [8] = target: Rap guanine nucleotide exchange factor 4 (Homo sapiens) (UniProt Q8WZA2); assay: Confirmatory qHTS for antagonist of cAMP-regulated guanine nucleotide exchange factor 4 (EPAC2) (AID 1645885); conditions: EPAC2 Rap1B-BODIPY-GDP exchange fluorescence, biochemical; series mostly up to 12.7 µM; also: nearly all actives have a fitted effect of over 25% in size; also: potency is read from the fitted curve at half-maximal effect
# [9] = target: Rap guanine nucleotide exchange factor 3 (Homo sapiens) (UniProt O95398); assay: Counterscreen qHTS for antagonist of cAMP-regulated guanine nucleotide exchange factor 3 (EPAC1) (AID 1645888); conditions: Rap1B-BODIPY-GDP nucleotide exchange, fluorescence; series mostly up to 30.8 µM;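 also: fluorescence loss as bound BODIPY-GDP is released from Rap1B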
# How it was run: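 Measured: fluorescence of BODIPY-GDP bound to Rap1B, which falls as exchange proceeds. Conditions include 50 uM competing GDP, 5 and 30 min reads, and a later cAMP challenge for antagonist detection.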
# Rap guanine nucleotide exchange factor 3 (Homo sapiens), sequence (O95398 whole entry, looked up): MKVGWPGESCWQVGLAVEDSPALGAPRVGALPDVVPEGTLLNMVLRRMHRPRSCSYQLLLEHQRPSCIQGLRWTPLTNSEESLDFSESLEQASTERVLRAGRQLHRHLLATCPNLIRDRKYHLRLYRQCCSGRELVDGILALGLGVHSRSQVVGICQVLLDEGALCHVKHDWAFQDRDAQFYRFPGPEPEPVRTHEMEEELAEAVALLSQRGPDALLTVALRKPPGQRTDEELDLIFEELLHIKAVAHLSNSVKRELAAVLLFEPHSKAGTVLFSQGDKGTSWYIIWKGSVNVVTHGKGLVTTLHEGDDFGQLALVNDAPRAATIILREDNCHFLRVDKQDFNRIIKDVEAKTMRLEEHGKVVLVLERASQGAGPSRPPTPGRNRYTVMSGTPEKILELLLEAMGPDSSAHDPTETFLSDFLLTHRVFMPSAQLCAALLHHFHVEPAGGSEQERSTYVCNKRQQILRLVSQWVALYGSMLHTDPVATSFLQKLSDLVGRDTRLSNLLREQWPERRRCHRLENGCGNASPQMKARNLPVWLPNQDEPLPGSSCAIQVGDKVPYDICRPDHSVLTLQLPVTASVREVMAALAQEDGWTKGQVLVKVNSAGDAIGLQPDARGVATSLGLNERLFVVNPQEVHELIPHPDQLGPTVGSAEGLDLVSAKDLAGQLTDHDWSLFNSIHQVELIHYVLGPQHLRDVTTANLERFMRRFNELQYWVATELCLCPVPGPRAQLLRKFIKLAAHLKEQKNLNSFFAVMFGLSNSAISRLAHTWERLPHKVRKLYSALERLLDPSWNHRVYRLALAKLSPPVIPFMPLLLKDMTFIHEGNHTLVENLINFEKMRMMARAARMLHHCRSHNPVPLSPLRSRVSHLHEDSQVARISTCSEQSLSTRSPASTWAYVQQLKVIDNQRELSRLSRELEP
# Catechol O-methyltransferase (Homo sapiens), sequence (P21964 whole entry, looked up): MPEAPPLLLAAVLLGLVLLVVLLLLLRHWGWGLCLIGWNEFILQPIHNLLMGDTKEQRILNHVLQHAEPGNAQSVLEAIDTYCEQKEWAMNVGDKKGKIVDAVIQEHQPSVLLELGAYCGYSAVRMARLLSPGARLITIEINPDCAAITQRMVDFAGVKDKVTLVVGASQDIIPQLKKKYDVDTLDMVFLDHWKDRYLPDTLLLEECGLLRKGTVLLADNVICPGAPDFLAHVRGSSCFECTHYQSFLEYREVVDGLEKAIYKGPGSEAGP
# Papain (Carica papaya), sequence (P00784 whole entry, looked up): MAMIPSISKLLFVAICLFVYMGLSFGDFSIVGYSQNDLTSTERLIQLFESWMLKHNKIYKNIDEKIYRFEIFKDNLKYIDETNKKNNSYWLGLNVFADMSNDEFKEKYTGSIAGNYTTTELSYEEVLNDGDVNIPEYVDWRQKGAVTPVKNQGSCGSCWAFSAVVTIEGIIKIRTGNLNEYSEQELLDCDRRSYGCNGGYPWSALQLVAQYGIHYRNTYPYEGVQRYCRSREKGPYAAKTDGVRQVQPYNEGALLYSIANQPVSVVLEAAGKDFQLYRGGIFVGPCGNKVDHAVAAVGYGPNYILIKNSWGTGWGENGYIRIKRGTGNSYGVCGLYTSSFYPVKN
# Rap guanine nucleotide exchange factor 4 (Homo sapiens), sequence (Q8WZA2 whole entry, looked up): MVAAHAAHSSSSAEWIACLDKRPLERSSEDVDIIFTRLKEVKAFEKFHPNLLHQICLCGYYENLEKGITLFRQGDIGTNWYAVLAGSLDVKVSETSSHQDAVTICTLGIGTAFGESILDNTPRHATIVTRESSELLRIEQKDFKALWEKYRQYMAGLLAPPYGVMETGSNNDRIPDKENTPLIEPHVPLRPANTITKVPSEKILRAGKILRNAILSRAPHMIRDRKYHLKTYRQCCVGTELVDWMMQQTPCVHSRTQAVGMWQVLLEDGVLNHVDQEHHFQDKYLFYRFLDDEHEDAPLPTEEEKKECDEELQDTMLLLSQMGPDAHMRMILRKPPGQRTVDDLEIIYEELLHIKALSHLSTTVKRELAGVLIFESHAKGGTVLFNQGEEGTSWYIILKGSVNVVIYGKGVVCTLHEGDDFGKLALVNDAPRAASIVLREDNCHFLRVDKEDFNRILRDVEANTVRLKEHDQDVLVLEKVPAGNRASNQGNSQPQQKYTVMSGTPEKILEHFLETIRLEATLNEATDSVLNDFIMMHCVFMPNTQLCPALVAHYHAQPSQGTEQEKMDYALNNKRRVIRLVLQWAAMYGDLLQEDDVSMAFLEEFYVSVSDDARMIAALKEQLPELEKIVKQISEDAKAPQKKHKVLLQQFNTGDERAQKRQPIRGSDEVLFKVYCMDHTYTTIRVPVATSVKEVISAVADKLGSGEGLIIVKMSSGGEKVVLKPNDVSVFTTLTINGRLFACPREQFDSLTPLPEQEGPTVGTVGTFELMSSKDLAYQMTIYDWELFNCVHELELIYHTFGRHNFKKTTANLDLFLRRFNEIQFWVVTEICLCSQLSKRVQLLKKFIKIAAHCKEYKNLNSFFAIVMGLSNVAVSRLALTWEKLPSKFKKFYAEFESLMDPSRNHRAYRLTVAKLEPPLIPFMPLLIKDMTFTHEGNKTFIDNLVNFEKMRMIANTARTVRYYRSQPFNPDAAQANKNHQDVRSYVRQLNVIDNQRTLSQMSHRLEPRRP
structure (smiles),measurement,setting,value
N[C@@H](Cc1ccc(N(CCCl)CCCl)cc1)C(=O)O,Potency,[1],2.99 µM (active) and 2.63 µM (active)
same,Potency,[2],2.66 µM (active) and 2.35 µM (active)
c1ccc(C2CC2)c(OCC2=NCCN2)c1,Potency,Papain (Carica papaya),inactive
same,Potency,[2],inactive
CC(O)(CS(=O)(=O)c1ccc(F)cc1)C(=O)Nc1ccc(C#N)c(C(F)(F)F)c1 (stereo not drawn),Potency,Papain (Carica papaya),inactive
Cc1ncc(CNC(=O)N(CCCl)N=O)c(N)n1,Potency,Papain (Carica papaya),inactive
same,Potency,[1],inactive
same,Potency,[2],inactive
CCCN1CCC[C@@H]2Cc3nc(N)ncc3C[C@H]21,Potency,Papain (Carica papaya),inactive
same,Potency,[1],inactive
same,Potency,[2],inactive
Cn1c(CCCC(=O)O)nc2cc(N(CCCl)CCCl)ccc21,Potency,Papain (Carica papaya),25.1 µM (active)
C=C(C)[C@H]1Cc2c(ccc3c2O[C@@H]2COc4cc(OC)c(OC)cc4[C@@H]2C3=O)O1,Potency,Papain (Carica papaya),inactive
same,Potency,[1],0.188 µM (active)
same,Potency,[2],0.15 µM (active)
Cc1cccc(C)c1NC(=O)CN1CCCC1=O,Potency,Papain (Carica papaya),inactive
same,Potency,[1],inactive
same,Potency,[2],inactive
Cc1cccc(C)c1NC1=NCCCS1,Potency,Papain (Carica papaya),inactive
same,Potency,[1],inactive
same,Potency,[2],inactive
C[C@@H]1O[C@@H](O[C@H]2C[C@@H](O)[C@]3(CO)[C@H]4[C@H](O)C[C@]5(C)[C@@H](C6=CC(=O)OC6)CC[C@]5(O)[C@@H]4CC[C@]3(O)C2)[C@H](O)[C@H](O)[C@H]1O,Potency,Papain (Carica papaya),inactive
same,Potency,[1],29.9 nM (active) and 50.2 nM (active) and 41.7 nM (active)
same,Potency,[2],37.6 nM (active) and 100 nM (active) and 66.1 nM (active)
Nc1ccncc1,Potency,Papain (Carica papaya),inactive
same,Potency,[1],inactive
same,Potency,[2],inactive
same,activity,[3],0%
c1ccc2c(c1)OCC(C1=NCCN1)O2 (stereo not drawn),Potency,Papain (Carica papaya),inactive
same,Potency,[1],9.44 µM (active)
same,Potency,[2],7.5 µM (active)
CC(=O)[C@H]1CC[C@H]2[C@@H]3CC[C@H]4C[C@](C)(O)CC[C@]4(C)[C@H]3CC[C@]12C,Potency,Papain (Carica papaya),inactive
same,Potency,[1],inactive
same,Potency,[2],inactive
O=c1[nH]c2ccccc2n1C1CCN(CCCC(c2ccc(F)cc2)c2ccc(F)cc2)CC1,Potency,Papain (Carica papaya),inactive
same,Potency,[1],23.7 µM (active) and 5.78 µM (active)
same,Potency,[2],16.8 µM (active) and 5.78 µM (active)
same,Potency,[4],inactive
same,outcome,[5],inactive
same,outcome,[6],inactive
NCC1(CC(=O)O)CCCCC1,Potency,Papain (Carica papaya),inactive
same,Potency,[1],inactive
same,Potency,[2],inactive
CCCN1CCC[C@@H]2Cc3[nH]ncc3C[C@H]21,Potency,Papain (Carica papaya),inactive
same,Potency,[1],inactive
same,Potency,[2],inactive
COc1ccccc1N1CCNCC1,Potency,Papain (Carica papaya),inactive
O=C1NCN(c2ccccc2)C12CCN(CC1COc3ccccc3O1)CC2 (stereo not drawn),Potency,Papain (Carica papaya),inactive
same,Potency,[1],inactive
same,Potency,[2],inactive
Cc1ccc(S(=O)(=O)N[C@@H](CCCCN)C(=O)CCl)cc1,Potency,Papain (Carica papaya),14.1 µM (active)
same,Potency,[2],inactive
NCC(CC(=O)O)c1ccc(Cl)cc1 (stereo not drawn),Potency,Papain (Carica papaya),inactive
same,"activity change, negative = viability loss",[1],3.1% [at 0.588 µM] (inactive)
same,"activity change, negative = cell killing",[2],-19.2% [at 0.588 µM] (inactive)
COC[C@H]1OC(=O)c2coc3c2[C@@]1(C)C1=C(C3=O)C2CCC(=O)[C@@]2(C)C[C@H]1OC(C)=O (stereo partly drawn),Potency,Papain (Carica papaya),inactive
same,Potency,[1],1.84 µM (active) and 7.42 µM (active)
same,Potency,[2],2.59 µM (active) and 18.3 µM (active) and 7.42 µM (active)
O=c1[nH]c2ccccc2n1CCCN1CCC(n2c(=O)[nH]c3cc(Cl)ccc32)CC1,Potency,Papain (Carica papaya),inactive
same,Potency,[2],20.9 µM (active)
Clc1ccc(COC(Cn2ccnc2)c2ccc(Cl)cc2Cl)cc1 (stereo not drawn),Potency,[7],12.1 µM (active)
same,outcome,[5],inactive
same,outcome,[6],inactive
same,Potency,[8],44.1 µM (active) and inactive
same,outcome,[9],inactive
NCC(O)c1ccc(O)cc1 (stereo not drawn),Potency,Papain (Carica papaya),inactive
CNCC(O)c1ccc(O)cc1 (stereo not drawn),Potency,Papain (Carica papaya),inactive
same,Potency,[1],inactive
same,Potency,[2],inactive
N#CC(C#N)=Cc1ccc(O)c(O)c1,Potency,Papain (Carica papaya),inactive
same,Potency,[1],9.44 µM (active)
same,Potency,[2],10.6 µM (active)
same,activity,[3],34.9%
Fc1ccc(C(OCCN2CCN(CCCc3ccccc3)CC2)c2ccc(F)cc2)cc1,Potency,Papain (Carica papaya),inactive
same,Potency,[1],6.68 µM (active) and 11.8 µM (active)
same,Potency,[2],5.96 µM (active) and 9.34 µM (active)
NN=C(N)N,Potency,Papain (Carica papaya),inactive
same,Potency,[1],inactive
same,Potency,[2],inactive
CCN(CC)C(=O)N[C@@H]1C=C2c3cccc4[nH]cc(c34)C[C@@H]2N(C)C1,Potency,[1],inactive
CC(CCc1ccccc1)NC(C)C(O)c1ccc(O)cc1 (stereo not drawn),Potency,Papain (Carica papaya),inactive
same,Potency,[1],inactive
same,Potency,[2],inactive
CC(C)=CCOc1c2occc2cc2ccc(=O)oc12,Potency,Papain (Carica papaya),inactive
same,activity,[3],-8.52%
COc1ccc(C(CN(C)C)C2(O)CCCCC2)cc1 (stereo not drawn),Potency,Papain (Carica papaya),inactive
same,Potency,[1],inactive
same,Potency,[2],inactive
